Experiment [1] is described as follows: NCI Yeast Anticancer Drug Screen. Data for the rad50 strain (AID 155).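 Also: 0% = growth of vehicle-only cultures of the same strain.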 Conditions: S. cerevisiae rad50 strain growth inhibition; at 50.0 µM; stronger effect = higher value. Put shortly:
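Genetically altered yeast (DNA repair pathway); compound treatment; growth inhibition vs vehicle ctrl.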

A short description of experiment [2]: NCI Yeast Anticancer Drug Screen. Data for the mec2-1 strain (AID 157). Conditions: S. cerevisiae mec2-1 strain, at 50.0 µM, stronger effect = higher value. The gist of the method: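 mec2-1 yeast strain, carrying an alteration in DNA damage repair or cell cycle control, was exposed to compounds; growth inhibition was measured relative to vehicle-treated controls.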
Experiment [3] can be described thus: NCI Yeast Anticancer Drug Screen. Data for the sgs1 mgt1 strain (AID 161).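 Also: 0% = growth of cultures given vehicle only.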 Conditions: S. cerevisiae sgs1 mgt1 strain, at 50.0 µM, stronger effect = higher value. Put shortly:
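Growth of a repair-deficient yeast mutant was monitored after compound treatment and expressed as inhibition relative to vehicle-treated cultures.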

A short description of experiment [4]: NCI Yeast Anticancer Drug Screen. Data for the cln2 rad14 strain (AID 165).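 Also: 0% = growth equal to vehicle treated cultures.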 Particulars: S. cerevisiae cln2 rad14 strain, at 50.0 µM, stronger effect = higher value. Put shortly: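 Yeast carrying cln2 and rad14 alterations (cell cycle control and DNA damage repair) were exposed to compounds. Growth inhibition was measured against vehicle-treated controls.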
Experiment [5] is described as follows: NCI Yeast Anticancer Drug Screen. Data for the bub3 strain (AID 167). Conditions: S. cerevisiae bub3 mutant strain, at 50.0 µM, stronger effect = higher value. The gist of the method: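 Yeast carrying a defined mutation is treated with each compound, and growth is compared with that of vehicle-exposed cells to give inhibition.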
Experiment [6] is described as follows: NCI Yeast Anticancer Drug Screen. Data for the mlh1 rad18 strain (AID 175). Conditions: S. cerevisiae mlh1 rad18 strain growth inhibition; at 50.0 µM; stronger effect = higher value. The gist of the method: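 Growth inhibition of the yeast strain was measured after compound exposure and expressed relative to vehicle-treated controls. The strain carries defined defects in DNA damage repair.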

Structures are written as SMILES. This is part of a sample that, as a whole, favours compounds with a hit. Of some 79,000 tested, about 15% had one in any assay. Values without a mark were called inactive. Activity calls are given as the source filed them. Rule as the data show it: active = growth inhibition above about 70%; inactive = the rest.

The results in this text go back to PubChem BioAssay (NCI).

With `O=C(O)C(=O)O.[Co].[NH-]CC[NH-].[NH-]CC[NH-]`, the growth inhibition in experiment [1] is 4.9%; in experiment [2] it was 13.4%; in experiment [3], 6.65%; in experiment [4] it was -12.8%; in experiment [5] it was 22.4%; in experiment [6], 12.8%.
With `CC1CCNC(C)C1` (stereo not given), the growth inhibition in experiment [1] is 35.3%; in experiment [2], -10.4%; in experiment [3], -13.8%; in experiment [4], -62.9%; in experiment [5] it was 17.9%; in experiment [6] it was 8.6%.
Consider `O=C(CCN1CC=C(c2ccccc2)CC1)c1ccc(F)cc1`, for which the growth inhibition was 76.5% (active) in experiment [1]; 51.5% in experiment [2]; 88.6% (active) in experiment [3]; 67.5% in experiment [4]; 64.2% in experiment [5]; 92.3% (active) in experiment [6].
Turning to `COc1ccc(C2=CCN(c3ccc(C)cc3)P(=O)(N(CCCl)CCCl)O2)cc1` (stereo not given), the growth inhibition in experiment [1] was 46.8%; in experiment [2], 74% (active); in experiment [3], 68.9%; in experiment [4], 81.1% (active); in experiment [5], 90.8% (active); in experiment [6], 77.4% (active).
`CN(C)C(=O)c1nnsc1NN=O`: the growth inhibition in experiment [1] is 32%; in experiment [2], 33.7%; in experiment [3] it was -35.1%; in experiment [4], 8.35%; in experiment [5] it was -14.4%; in experiment [6], 9.35%.
On to `COc1ccc(CC(C)NO)cc1` (stereo not given), for which the growth inhibition in experiment [1] was -16.2%; in experiment [2] it was 8.8%; in experiment [3] it was -11.9%; in experiment [4], 11.7%; in experiment [5], 2.35%; in experiment [6], -32.5%.
For `Clc1ccc(C(c2ccccc2Cl)C(Cl)(Cl)Cl)cc1` (stereo not given), the growth inhibition in experiment [1] was -24.6%; in experiment [2], -7.8%; in experiment [3], 1.8%; in experiment [4] it was -44.6%; in experiment [5], 47.5%; in experiment [6], 12.2%.
In the case of `CC#CC(O)(C(=O)OC)c1ccccc1` (stereo not given), the growth inhibition in experiment [1] is -7.35%; in experiment [2] it was 12.6%; in experiment [3], -20.8%; in experiment [4], -23.6%; in experiment [5] it was -5.1%; in experiment [6] it was -1.9%.
As for `NNC(=O)c1ccccc1`, the growth inhibition in experiment [1] is -1.8%; in experiment [2], -2.05%; in experiment [3], -11.8%; in experiment [4] it was -36%; in experiment [5], -1.25%; in experiment [6], -19%.
Consider `C[N+]12C(=O)CC3OCC=C4C[N+]5(C)CCC6(c7ccccc71)C2C3C4CC65O` (stereo not given), for which the growth inhibition is -13.8% in experiment [1]; -34.5% in experiment [2]; -22% in experiment [3]; 11.2% in experiment [4]; -17.6% in experiment [5]; -14.8% in experiment [6].
Regarding `COc1ccc2c(c1)C1(C)CCN(C)CC(C1)C2O` (stereo not given), the growth inhibition was 47.2% in experiment [1]; 13.6% in experiment [2]; 15.6% in experiment [3]; 22.9% in experiment [4]; -1% in experiment [5]; 23.2% in experiment [6].
`CC(=O)C1CCC2C3CCC4CC(O)CCC4(C)C3CCC12C` (stereo not given): the growth inhibition in experiment [1] is 6.2%; in experiment [2] it was -59%; in experiment [3] it was 16.8%; in experiment [4] it was 26.8%; in experiment [5], 10%; in experiment [6], -7.3%.
For the molecule `O=C(O)CC(=O)O.[NH-]C1CCCCC1[NH-].[Pt+2]` (stereo not given), the growth inhibition in experiment [1] is 23.7%; in experiment [2] it was 4.35%; in experiment [3], 21.4%; in experiment [4], 30.4%; in experiment [5], 21.4%; in experiment [6] it was 13.8%.
On to `N#C[S-].N#C[S-].[Ni+2].c1ccc([PH+](c2ccccc2)c2ccccc2)cc1.c1ccc([PH+](c2ccccc2)c2ccccc2)cc1`, for which the growth inhibition is 35.5% in experiment [1]; 33.7% in experiment [2]; 50% in experiment [3]; 14.3% in experiment [4]; 34.2% in experiment [5]; 63% in experiment [6].
Turning to `CC([OH2+])CNCCN.CC([OH2+])CNCCN.O=[N+]([O-])[O-].[Cu+2]` (stereo not given), the growth inhibition is -10.1% in experiment [1]; -8.95% in experiment [2]; 5.25% in experiment [3]; -39.6% in experiment [4]; -0.7% in experiment [5]; 0.2% in experiment [6].
On to `O=c1[nH]c2ccccc2c(=O)n1-c1ccco1`, for which the growth inhibition in experiment [1] is 4.2%; in experiment [2], -13.5%; in experiment [3], -9%; in experiment [4], -15.4%; in experiment [5], -25.1%; in experiment [6], -1.65%.
Turning to `NC(=O)c1cccc([As]=O)c1` (stereo not given), the growth inhibition was -11.4% in experiment [1]; 17.4% in experiment [2]; 13.8% in experiment [3]; -18.6% in experiment [4]; 0.85% in experiment [5]; -17.6% in experiment [6].
As for `CCOP(=O)(OCC)/C(C#N)=C/c1cccs1`, the growth inhibition in experiment [1] is 0.5%; in experiment [2], -35.2%; in experiment [3], -15.2%; in experiment [4], -15.8%; in experiment [5] it was -41.8%; in experiment [6], -13.7%.
In the case of `CN(C)C(=O)Sc1ccc(S(=O)(=O)F)cc1[N+](=O)[O-]`, the growth inhibition in experiment [1] was 65.5%; in experiment [2], 36.9%; in experiment [3], 76.7% (active); in experiment [4], 42.5%; in experiment [5], 34.4%; in experiment [6], 34.6%.
For `C1=CC2CCC1C2`, the growth inhibition in experiment [1] is 15.5%; in experiment [2], 3.75%; in experiment [3], -7.1%; in experiment [4], -52%; in experiment [5] it was -5.65%; in experiment [6], 7.85%.
